The test system of assay [1] is Plasmodium falciparum Sir2 (PF13_0152, Sir2A). Description: pfSir2 binders on small-molecule microarrays, primary screen, biochemical, small-molecule microarray, 635 nm fluorescence (AID 1098).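 Further: score merges spot fluorescence intensity with its signal-to-noise ratio.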 Particulars: small-molecule microarray binding, fluorescence 635 nm; higher = more signal.
A short description of assay [2]: small-molecule microarray binders of probe aDKK1, primary screen, biochemical, biotinylated probe, 635/667 nm fluorescence (AID 1099).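 Further: score merges 667nm spot fluorescence with signal to noise across triplicate slides; reference of the scale not given here.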 Particulars: higher = more signal.
Assay [3] is described as follows: small-molecule microarray binders of probe aCHRDL2, primary screen, biochemical, biotinylated probe, 635/667 nm fluorescence (AID 1100). Particulars: higher = more signal.
A short description of assay [4]: splicing luciferase reporter signal modulators, primary screen, spliceosome inhibition project, cell-based, HEK293, splice +/- reporter (AID 1101).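 Further: HEK293 cells carrying a splicing-competent luciferase reporter gene; test concentration not given here.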 Particulars: luminescence, 24 h, higher = more signal, called active from +8 up or from −8 down. (In a reporter assay the amount or activity of a reporter protein is the signal.)
The target in assay [5] is Fibroblast growth factor 10 (Homo sapiens) (UniProt O15520). Description: FGF10 binders on small-molecule microarrays, primary screen, biochemical, small-molecule microarray, 635 nm fluorescence (AID 1102). Particulars: FGF10 binding, fluorescence 635 nm, higher = more signal.
Sequence of Fibroblast growth factor 10 (Homo sapiens) (O15520 whole entry, looked up): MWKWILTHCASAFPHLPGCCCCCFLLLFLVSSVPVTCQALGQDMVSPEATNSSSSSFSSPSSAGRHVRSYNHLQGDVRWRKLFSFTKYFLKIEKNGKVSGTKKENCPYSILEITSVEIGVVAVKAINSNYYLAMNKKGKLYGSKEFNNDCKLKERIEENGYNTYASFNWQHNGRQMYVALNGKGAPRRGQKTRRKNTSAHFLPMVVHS
Assay [6] has as its system glycogen synthase kinase-3 (GSK3A per assay name; protocol says GSK3B). Description: GSK3 binders on small-molecule microarrays, primary screen, biochemical, small-molecule microarray, 635 nm fluorescence, GSK3A (AID 1103). Further: the record names both GSK3A and GSK3B. Particulars: small-molecule microarray binding, fluorescence 635 nm; higher = more signal.
Assay [7] has as its target Epidermal growth factor receptor (Homo sapiens) (UniProt P00533). Description: EGFR binders on small-molecule microarrays, primary screen, biochemical, small-molecule microarray, 635 nm fluorescence (AID 1104).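 Further: score merges 667 nm emission intensity with spot signal to noise over triplicate slides.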 The following applies: EGFR binding, higher = more signal.
The target in assay [8] is Follistatin-related protein 3 (Homo sapiens) (UniProt O95633). Description: FSTL3 binders on small-molecule microarrays, primary screen, biochemical, small-molecule microarray, 635 nm fluorescence (AID 1105).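 Further: score merges emission near 667 nm and signal to noise per printed spot across three slides.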 The following applies: FSTL3 binding, higher = more signal.
Sequence of Follistatin-related protein 3 (Homo sapiens) (O95633 whole entry, looked up): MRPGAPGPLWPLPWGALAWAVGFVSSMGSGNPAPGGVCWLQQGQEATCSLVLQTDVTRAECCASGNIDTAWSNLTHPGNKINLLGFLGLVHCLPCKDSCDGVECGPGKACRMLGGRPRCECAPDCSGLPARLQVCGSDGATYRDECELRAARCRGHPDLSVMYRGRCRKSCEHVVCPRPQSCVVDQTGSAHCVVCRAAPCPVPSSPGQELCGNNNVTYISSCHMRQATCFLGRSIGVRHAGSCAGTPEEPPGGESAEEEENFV
The target in assay [9] is Dickkopf-related protein 1 (Homo sapiens) (UniProt O94907). Description: DKK1 binders on small-molecule microarrays, primary screen, biochemical, small-molecule microarray, 635 nm fluorescence scan (AID 1106).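 Further: score merges emission near 667 nm with signal to noise over three replicate slides.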 The following applies: DKK1 binding, higher = more signal.
Sequence of Dickkopf-related protein 1 (Homo sapiens) (O94907 whole entry, looked up): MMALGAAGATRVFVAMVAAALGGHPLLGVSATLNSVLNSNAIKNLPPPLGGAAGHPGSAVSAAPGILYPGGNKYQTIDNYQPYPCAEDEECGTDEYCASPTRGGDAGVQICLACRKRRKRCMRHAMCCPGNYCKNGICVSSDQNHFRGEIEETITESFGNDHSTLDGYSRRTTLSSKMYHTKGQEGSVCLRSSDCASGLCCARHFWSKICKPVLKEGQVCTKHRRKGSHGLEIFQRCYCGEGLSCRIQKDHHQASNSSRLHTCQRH
Assay [10] deals with Inhibin beta A chain (activin A). Description: INHBA (activin A) binders on microarrays, primary screen, biochemical, small-molecule microarray, 635 nm fluorescence scan (AID 1107).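 Further: mouse activin A protein probed at 4.33 µg/mL on printed slides; score merges bound-protein fluorescence near 667 nm with spot signal-to-noise.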 Particulars: small-molecule microarray binding, higher = more signal.

Active and inactive are the calls of the source.

Sequence of Epidermal growth factor receptor (Homo sapiens) (P00533 whole entry, looked up): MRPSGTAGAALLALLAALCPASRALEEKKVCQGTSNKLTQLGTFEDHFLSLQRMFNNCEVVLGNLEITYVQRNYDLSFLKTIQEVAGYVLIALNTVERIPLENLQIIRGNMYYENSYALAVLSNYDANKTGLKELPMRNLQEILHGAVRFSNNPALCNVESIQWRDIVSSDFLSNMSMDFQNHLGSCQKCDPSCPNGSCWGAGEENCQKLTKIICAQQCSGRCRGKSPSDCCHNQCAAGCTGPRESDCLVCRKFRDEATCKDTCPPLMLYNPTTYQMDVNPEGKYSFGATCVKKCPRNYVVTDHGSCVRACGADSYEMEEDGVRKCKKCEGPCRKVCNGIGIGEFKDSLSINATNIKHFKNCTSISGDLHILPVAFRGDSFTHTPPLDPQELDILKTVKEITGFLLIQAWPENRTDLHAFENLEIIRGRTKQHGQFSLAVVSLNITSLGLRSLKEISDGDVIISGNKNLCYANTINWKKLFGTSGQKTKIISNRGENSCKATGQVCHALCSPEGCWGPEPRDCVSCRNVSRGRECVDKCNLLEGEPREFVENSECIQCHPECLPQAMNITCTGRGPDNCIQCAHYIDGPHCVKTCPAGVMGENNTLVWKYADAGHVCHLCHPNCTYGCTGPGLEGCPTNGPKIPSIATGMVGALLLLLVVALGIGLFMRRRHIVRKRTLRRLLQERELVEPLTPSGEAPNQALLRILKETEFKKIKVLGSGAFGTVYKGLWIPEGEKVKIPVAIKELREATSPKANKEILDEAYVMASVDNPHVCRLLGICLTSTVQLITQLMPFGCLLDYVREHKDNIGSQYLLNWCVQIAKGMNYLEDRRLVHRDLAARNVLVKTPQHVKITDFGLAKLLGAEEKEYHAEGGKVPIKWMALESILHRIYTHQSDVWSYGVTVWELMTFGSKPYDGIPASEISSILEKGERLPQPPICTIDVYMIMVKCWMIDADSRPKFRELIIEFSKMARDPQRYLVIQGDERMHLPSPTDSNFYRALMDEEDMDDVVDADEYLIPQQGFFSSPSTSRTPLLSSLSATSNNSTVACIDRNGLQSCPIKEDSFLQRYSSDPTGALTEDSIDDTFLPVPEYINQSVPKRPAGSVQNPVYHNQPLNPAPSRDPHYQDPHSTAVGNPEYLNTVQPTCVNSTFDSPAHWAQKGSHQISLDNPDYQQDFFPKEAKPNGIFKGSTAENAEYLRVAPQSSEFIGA

Regarding `CN(C)C(=O)[C@@]1(CCC(=O)OC(C)(C)C)N=C(c2ccc(OCCCO)cc2)O[C@H]1c1ccccc1CN=[N+]=[N-]`, the composite z-score in [1] is 1.6; in assay [2], 0.473; in [3], 0.724; in assay [5], 0.965; in [6], -0.416; in assay [7], -0.341. The composite z-score in assay [8] is 0.442; in [9] it was -0.695; in [10] it was -0.0415. Also, in [4], the z-score is 0.277 (inactive).

For the molecule `Cc1ccc(S[C@]2(C(=O)NCc3ccccc3)CC(=O)N(Cc3cc(C(F)(F)F)cc(C(F)(F)F)c3)[C@@H]2c2ccc(CO)cc2I)cc1`, the composite z-score in assay [1] was -0.466; in assay [2], 0.664; in assay [3], 1.22; in assay [5], -1.31; in [6], -0.714; in assay [7], -1.78. For the same molecule, the composite z-score in assay [8] is -0.203; in assay [9] it was -1.54; in [10], 1.02. In assay [4], the z-score is -1.21 (inactive).

`O=C1NC(=O)C2C1C=CC(C(O)c1ccccn1)N2Nc1ccc(Cl)cc1Cl` (stereo not given): the composite z-score in assay [1] was 0.827; in [2], 0.315; in assay [3], 0.717; in assay [5], 0.0551; in assay [6] it was -0.0767; in assay [7] it was 0.107. Moreover, the composite z-score in [8] was -0.196; in assay [9], -0.35; in [10], 0.386. Moreover, the z-score in [4] was 1.54 (inactive).

With `COCCOC(=O)N1C(=O)[C@@]2(c3cc(C#CCCO)ccc31)[C@H](C(=O)N1CCCCCCC1)[C@H]1C(=O)O[C@H](c3ccccc3)[C@H](c3ccccc3)N1[C@@H]2c1ccccc1OCCO`, the composite z-score in [1] came out at 1.24; in assay [2] it was 2.67; in assay [3], 1.6; in [5], 0.663; in [6] it was 1.35; in assay [7], 1.31. The composite z-score in [8] is 1.58; in [9], 1.43; in assay [10], 1.86. For the same molecule, the z-score in [4] was -0.0434 (inactive).

`C=C(COC)/C(=C/C[C@H](OC(C)=O)c1cccc(OCCO)c1)c1cnc2ccccc2c1`: the composite z-score in [1] was 1.38; in [2], -0.0559; in assay [3], 0.0794; in assay [5] it was 1.51; in [6], 0.965; in assay [7], 0.771. Also, the composite z-score in [8] is 1.58; in assay [9] it was 0.83; in assay [10] it was 1.75. Also, the z-score in assay [4] was 0.344 (inactive).

Consider `CC=CC(O)C1C=CC2C(=O)NC(=O)C2N1Nc1ccccn1` (stereo not given), for which the composite z-score is 0.733 in assay [1]; -0.0419 in assay [2]; -0.185 in assay [3]; 0.22 in [5]; 0.717 in assay [6]; 0.673 in assay [7]. For the same molecule, the composite z-score in assay [8] was found to be 0.6; in assay [9], 0.697; in [10] it was 1.25. Also, the z-score in [4] is 1.12 (inactive).

`CCOC(=O)C1=C[C@@H](c2ccccc2)N(S(=O)(=O)c2ccc(C)cc2)[C@H]1c1ccccc1`: the composite z-score in assay [1] is 0.394; in [2] it was 0.0612; in assay [3], 0.753; in [5] it was -0.0005; in assay [6], -0.193; in assay [7], 0.0794. In addition, the results for the composite z-score in [8], in assay [9] and in assay [10] were -0.0021, -0.399 and 1.46, respectively. Further, in assay [4], the z-score is -0.924 (inactive).

Regarding `COc1ccc(C#Cc2ccc3c(c2)[C@]2(C(=O)N3)[C@H](C(=O)Nc3nc4ccccc4s3)[C@H]3C(=O)O[C@H](c4ccccc4)[C@H](c4ccccc4)N3[C@@H]2c2ccccc2OCCO)cc1`, the composite z-score in [1] was 0.465; in assay [2], 0.243; in assay [3], -0.125; in [5], 0.463; in assay [6], 0.933; in [7], 0.19. Further, the results for the composite z-score in [8], in assay [9] and in assay [10] were 0.821, 0.47 and 0.648, respectively. Further, the z-score in assay [4] is 0.17 (inactive).

Take `CCOC(=O)C1=CCN(S(=O)(=O)c2ccc(C)cc2)C1c1ccccc1` (stereo not given): the composite z-score is 0.494 in assay [1]; 0.129 in assay [2]; 0.221 in assay [3]; 1.19 in assay [5]; 0.509 in assay [6]; 0.204 in assay [7]. Besides, the composite z-score turned out to be 0.493 in [8], 0.22 in assay [9] and 0.867 in assay [10]. Also, the z-score in assay [4] was -0.377 (inactive).

As to `CCOC(=O)C1=C[C@@H](C(C)(C)C)N(S(=O)(=O)c2ccc(C)cc2)[C@H]1c1cccc(Cl)c1`, the composite z-score in assay [1] came out at 0.758; in assay [2], 0.821; in [3], 0.182; in [5], 0.907; in assay [6], 1.31; in assay [7], 0.427. Besides, the composite z-score in [8] is 1.36; in assay [9] it was 0.0675; in assay [10], -0.213. The z-score in assay [4] was -0.517 (inactive).

With `COc1ccc([Si](C)(C)[C@@H]2[C@@H](CC(=O)N3Cc4ccccc4C[C@H]3CO)O[C@]3(C(=O)N(c4ccccc4)c4ccccc43)[C@H]2C)cc1`, the composite z-score turned out to be 2.04 in assay [1]; 0.713 in assay [2]; 0.449 in assay [3]; 1.09 in [5]; 1.26 in assay [6]; 0.799 in assay [7]. Moreover, the composite z-score in assay [8] stood at 1.37; in assay [9], 1.1; in [10], 0.816. Further, the z-score in [4] is -0.0709 (inactive).

`COC(=O)[C@@]1(Cc2ccc(OC)cc2)[C@H]2c3cc(C(=O)N4CCCC4)n(Cc4ccc(OC(F)(F)F)cc4)c3C[C@H]2CN1C(=O)c1ccccc1`: the composite z-score in assay [1] was 0.858; in assay [2], 1.15; in assay [3] it was 1.1; in assay [5], 0.717; in [6], -0.5; in assay [7], -0.0407. Moreover, the figures for the composite z-score in assay [8], in assay [9] and in assay [10] were 0.598, -0.414 and 0.891, respectively. In addition, the z-score in assay [4] is -0.886 (inactive).

For the molecule `COc1ccc(CCNC(=O)[C@@]2(Cc3ccccc3I)c3ccccc3C(=O)N(Cc3ccccc3Cl)[C@H]2c2ccc(CO)cc2)cc1`, the composite z-score in [1] is 1.79; in assay [2] it was 0.316; in assay [3], 0.646; in [5] it was 0.202; in assay [6], -0.181; in assay [7] it was -0.662. In addition, the composite z-score in assay [8] is -0.407; in assay [9], -0.735; in [10], 0.0137. In addition, the z-score in [4] was -1.55 (inactive).

For `COc1cc(CO)cc(I)c1O[C@H]1C=C(C(=O)NCCO)C[C@@H](NCC2CCCCC2)[C@@H]1O`, the composite z-score in [1] was 0.587; in assay [2], -0.155; in [3], -0.103; in assay [5] it was 0.536; in assay [6], 0.0102; in [7], 0.151. In addition, the composite z-score in assay [8] turned out to be 0.607; in assay [9] it was 0.502; in assay [10] it was 0.328. In addition, the z-score in assay [4] was -0.47 (inactive).

`CN1C(=O)C2C=CC(C(O)c3cc(C(F)(F)F)cc(C(F)(F)F)c3)N(Nc3ccccc3)C2C1=O` (stereo not given): the composite z-score is 0.395 in assay [1]; -0.224 in assay [2]; 0.0811 in assay [3]; 0.0307 in [5]; -0.107 in [6]; -0.0397 in assay [7]. Further, the composite z-score in [8] was -0.247; in assay [9], -0.887; in assay [10], 0.0638. In addition, the z-score in assay [4] is 1.37 (inactive).

Take `CC1CC/C=C\[C@H]2OC34C=CCN(C(C)(C)C)C(=O)[C@H]3N(C(CO)C(C)C)C(=O)[C@@H]4C2C(=O)O1` (stereo not given in full): the composite z-score in assay [1] is 0.337; in assay [2], -0.193; in assay [3] it was -0.347; in assay [5] it was 0.352; in [6], 0.156; in assay [7], -0.33. The composite z-score in [8] is 0.27; in [9] it was 0.391; in [10], 0.524. The z-score in assay [4] was 0.792 (inactive).

`CC(C)CNC(=O)[C@@H]1c2ccccc2C(=O)N(C2CCCCC2)[C@H]1c1ccc(CO)cc1`: the composite z-score in [1] was 1.65; in [2], 0.477; in assay [3], 0.962; in assay [5] it was -0.0953; in assay [6] it was 0.185; in assay [7], -0.602. Also, the composite z-score in [8] was -0.333; in assay [9], -0.308; in [10], 0.0986. Besides, the z-score in [4] was -1.25 (inactive).

For the origin of these results see PubChem BioAssay.
